# MCF10A rerep – inducers of DNA re-replication in MCF 10A breast cells. AID 624296. actives 2.9% (n = 350,000). Potency, µM (titrated, usually from 46.1 µM), most hits filed as activators. MCF 10A DNA re-replication, Hoechst nuclear intensity, 48 h; further: nearly all actives have a fitted effect of over 50% in size
# KB-3-1 cytotox – kills parental KB-3-1 adenocarcinoma cells. KB-3-1 viability, CellTiter-Glo ATP luminescence, 72 h. Potency, µM (top dose mostly 46.1 µM), most hits filed as cytotoxic. actives 1.4% (n = 400,000). AID 1347075; further: nearly all actives have a fitted effect of over 60% in size
#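 Cells are dispensed, compounds pinned in, plates held at 37 °C for 72 h, then CellTiter-Glo is added and luminescence read after 10 minutes. Cell line: parental KB-3-1 in phenol-red-free DMEM, 10% FBS.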
# IL-1B inflam inh – blocks inflammasome-driven IL-1 beta release; THP-1 LPS/ATP IL-1B secretion, AlphaLISA, 16 h; active compounds read low; activity change, % at 57.5 µM; actives 4.7% (n = 360,000); in the data active means activity change below about -50%; inconclusive means mostly about -30% to -49%
#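 THP-1 cells pretreated 1 hr with compounds (up to 57.5 uM final), then stimulated with LPS (250 ng/mL final) plus ATP (1.25 mM final); secreted IL-1B measured by AlphaLISA after 16 hr, decreased signal indicating inhibition.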
# KB-V1 cytotox – KB-V1 MDR subline cytotoxicity. Potency, µM (top dose mostly 46.1 µM), most hits filed as cytotoxic. KB-V1 MDR cells viability, CellTiter-Glo, 72 h. actives 3.4% (n = 400,000); further: nearly all actives have a fitted effect of over 60% in size
#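 In this primary screen, KB-V1 cells overexpressing P-gp are incubated with library compounds (lowest to highest concentration) for 72 h at 37 degrees C before a luminescent ATP viability read.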
# SW480 rereplic – inducers of DNA re-replication in SW480 colon cancer cells | actives 1.8% (n = 340,000) | Potency, µM (top dose mostly 46.1 µM), actives largely listed as activators | SW480 DNA re-replication, Hoechst DNA content imaging, 48 h; further: nearly all actives have a fitted effect of over 55% in size
#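 Compounds, transferred as 23 nL by pin tool, were incubated with cells for 48 hr; DNA content per nucleus was then quantified by Hoechst staining and fluorescence plate imaging.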
# Hits are given with their value; 0 = inactive; ? = inconclusive; - = not tested or not shown; [ ] = remark or other dose. Most compounds without a hit are left out; they make up all but 9.9% or so of the library. Unless noted, the call rests on the fitted dose curve; in most records, active means well fitted curve in the direction sought with a large enough effect; inconclusive means small, poorly fitted or top-dose-only effect, or another doubt; inactive means no such curve, though single readings can be large; an effect the other way counts as inactive or inconclusive.
SMILES,MCF10A rerep,KB-3-1 cytotox,IL-1B inflam inh,KB-V1 cytotox,SW480 rereplic
O=C(Nc1ccc(Cl)cc1)NC1CCCC1Cc1ccco1 (centres undefined),0,0,-89,0,0
Cc1ccc(-c2nc(CSc3nc4ccccc4c(=O)n3CCO)cs2)cc1,?,0,0,0,0
O=C(CCNS(=O)(=O)c1ccc2c(c1)CCCC(=O)N2)Nc1cccc(Cl)c1,-,0,-,0,-
N#C/C(=C\c1ccc(Cl)c([N+](=O)[O-])c1)c1ccccn1,?,0,-97,0,?
CC1CCc2c(sc(NC(=O)c3cccs3)c2C(=O)O)C1 (centres undefined),?,10µM,?,0,0
CSc1cccc(NC(=S)N(CCCN2CCCC2)Cc2cccn2Cc2ccc(Cl)cc2)c1,21µM,0,?,18µM,?
CCOC(=O)c1c(C)[nH]c(C)c1C(=O)CSc1nc2ccccc2c(=O)n1-c1ccc(Cl)cc1,?,?,0,10µM,?
COc1ccc(-c2c(C#N)c(N)nc3c2CCCC3)cc1OC,0,0,0,0,0
CCOc1cccc(C(=O)Nc2ccccc2N2CCN(C(=O)C(C)C)CC2)c1,0,0,-53,?,?
CC1=C(Nc2ccc(C(=O)O)cc2)C(=O)c2ccccc2C1=O,?,?,0,0,0
O=C(O)c1ccc(/C=N/Nc2ccc(C(F)(F)F)cn2)cc1,11.6µM,0,0,0,5.8µM
COc1ccccc1N1CCN(CC(=O)Nc2nc(C)c(C(=O)N(C)C)s2)CC1,0,0,0,0,0
Clc1ccc(CN2C3=NCCN3c3ccccc32)cc1Cl,0,0,-,21µM,?
COc1ccc(OC)c(NC(=O)CSc2nnc(Cc3cccn3C)n2CCc2ccccc2)c1,0,0,0,7.3µM,0
COc1ccc(CNc2ccc(Br)cc2)cc1,0,0,0,0,0
CC(C)(CNC(=O)c1ccc(-c2ccccc2Cl)o1)N1CCOCC1,0,0,-56,0,0
C[C@H](NC(=O)C1CCN(C(=O)[C@H](Cc2ccccc2)NC(=O)OC(C)(C)C)CC1)C(=O)O,0,0,0,?,0
Cn1cccc1CC(=O)N/N=C/C=C/c1ccco1,0,0,0,0,0
COc1ccc(/C=C/C(=O)Nc2ccc(-c3nnc4n3CCCCC4)cc2)c(OC)c1,0,0,-53,0,0
CSc1ccc(CCNC(=O)c2c(C)nn(-c3ccc(F)cc3)c2-n2cccc2)cc1,-,3.26µM,-,5.8µM,-
Cc1cc(C)c2cc(C#N)c(NCCCNC(=O)c3ccncc3)nc2c1,-,0,0,0,-
COc1ccccc1C(=O)Nc1ccc2c(c1)CCCN2C(=O)c1ccccc1,0,18µM,0,?,0
O=[N+]([O-])c1ccc(N2CCCCC2)cc1NCCOc1ccccc1,0,0,0,0,0
Clc1ccc(/C=C/c2ncc[nH]2)c(Cl)c1,0,0,0,0,0
Cc1ccc2c(c1)c1c3n2CCCNC3CCC1 (centres undefined),0,0,-55,0,0
SMILES,MCF10A rerep,KB-3-1 cytotox,IL-1B inflam inh,KB-V1 cytotox,SW480 rereplic
COc1ccc(N/C=C/c2nc(SC)nnc2C)cc1,?,0,0,0,15µM
Nc1c(C(=O)Nc2ccccc2)sc2nc(-c3ccco3)ccc12,18.4µM,?,0,?,?
COc1c(Br)cc([N+](=O)[O-])c(OC)c1C(=O)NC(=O)Nc1cc(Cl)cc(Cl)c1,?,?,0,6.5µM,0
CC(C)CC(NC(=O)C1CCCCC1)C(=O)Nc1cccc(C(F)(F)F)c1 (centres undefined),-,0,-,0,-
O=C(COc1ccc([N+](=O)[O-])cc1)Nc1ccc2c(c1)nc1n2CCOC1,23µM,?,0,0,?
COC(=O)Cc1ccc(NC(=S)NCCSc2ccc(Cl)cc2)cc1,?,0,-57,0,0
COC(=O)c1ccccc1NC(=O)C1CCN(C(=O)N2CC(C)Oc3ccccc32)CC1 (centres undefined),-,0,-,0,-
COC(=O)C1=C(C)NC2=C(C(=O)CC(c3cccs3)C2)C1c1ccsc1 (centres undefined),?,?,0,7.3µM,?
CCCNC(=O)N(C)C[C@H]1Oc2ncc(C#CCc3ccccc3)cc2C(=O)N([C@H](C)CO)C[C@H]1C,-,0,0,0,-
CCN(CC)C(=S)Sc1c(-c2ccccc2)c2cc(Cl)ccc2[nH]c1=O,?,?,-61.3,?,0
COc1cc(OC)cc(C(=O)OC/C(O)=C(\C#N)c2nc3ccccc3[nH]2)c1,20.6µM,0,0,0,?
COCC(=O)Nc1cc([N+](=O)[O-])ccc1OC,0,0,0,0,?
CC(C)c1ccc(CNCc2ccccc2)cc1,0,0,-51,0,0
COc1ccc(Br)cc1S(=O)(=O)N(CC(=O)N1CCN(C)CC1)c1ccccc1,?,-,0,-,0
CC(C)N1CCC1(C)C(=O)Nc1nc2ccccc2[nH]1 (centres undefined),-,0,0,0,-
COCc1cc(CN2CCCC(C(=O)c3cccc(C(F)(F)F)c3)C2)ccc1OC (centres undefined),0,0,0,0,0
CCCOc1ccc(/C=N/NC(=O)CN2CCCCC2)cc1OCC,?,0,0,0,?
CS(=O)(=O)N(CC(=O)Nc1ccc2c(c1)OCCO2)c1ccc2c(c1)OCO2,0,0,0,0,0
COC(=O)c1ccc(C2C(C(=O)c3cc4ccccc4o3)=C(O)C(=O)N2c2cc(C)on2)cc1 (centres undefined),23µM,0,0,0,?
O=c1cc(CCl)nc2sc3ccccc3n12,?,?,-59,0,?
COc1cc(/C=C(/C#N)c2nc3ccccc3[nH]2)ccc1OCC(=O)Nc1ccccc1C(C)C,2.9µM,?,0,?,?
CC(=O)Nc1ccc(NC(=O)CN(C)S(=O)(=O)c2ccc3c(c2)CCC(=O)N3)cc1,0,0,0,0,0
Cc1noc(C)c1S(=O)(=O)Nc1ccc2c(c1)CC(=O)N([C@H](C)CO)C[C@H](C)[C@@H](CN(C)CC1CC1)O2,0,0,0,0,0
Cc1cc(N2CCCCC2)nc2ccc(NC(=O)c3ccc(Br)o3)cc12,8.2µM,?,-66,?,?
O=C(Nc1ccc(F)cc1Cl)C1CCN(c2ncnc3c2nc2n3CCCCC2)CC1,-,0,-,0,-
O=S(=O)(c1cccc2nsnc12)N1CCCC1,0,0,0,0,0
Cc1cc(C)n2nc(SCCC(=O)NCCc3ccccc3)nc2n1,0,0,0,15µM,0
Cc1cc2sc3ccccc3c(=O)c2c(C)c1O,0,?,0,18.4µM,0
CC(C)(C)OC(=O)N1CCC(c2nnc(SCc3cccc(Cl)c3)o2)CC1,-,0,-,18.4µM,-
O=C1CCC/C1=c1\s/c(=C\c2cccnc2)c(=O)n1-c1ccccc1,0,0,-75,0,0
